About 83,000 compounds went through this panel and 20% of them were active in at least one assay; those are over-represented in the sample as a whole.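 Treatment: one concentration, 48 hours, 96-well format. Scoring: percent growth, with anything below 10 considered active.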 Activity calls are given as the source filed them.
test system: HCT-15 colon; experiment: NCI-60 one-dose screen, 48 h (100 = growth as untreated, 0 = no growth, -100 = all killed); details: 10 µM unless noted
Procedure: Growth inhibition of the HCT-15 human tumor cell line is measured as a screen for anti-cancer activity. Cells are grown in 96 well plates and exposed to the test compound for 48 hours. Compounds are tested at a single concentration, which is 10^-5 M for most compounds. The reported endpoint is percent growth (GI% or GIPRCNT), where numbers from 0 - 100% represent growth inhibition, and numbers from -100% - 0 represent cell death. For example, a value of 40 represents 60% growth inhibition. A value of 0 means no net growth occurred over the course of the experiment. A value of -40 indicates 40% of cells at the beginning of the experiment died by the end of the experiment. A value of -100 means all cells are dead at the end of the experiment.
NCI-60 Human Tumor Cell Lines Screen was performed using the standard one-dose NCI protocol, which is described in more detail at https://dtp.cancer.gov/discovery_development/nci-60/default.htm.
Compounds with GIPRCNT values below 10 were considered active. Activity score was based on GIPRCNT using the following formula: […]
Score is 0 for GIPRCNT values of 100 or above, 50 for GIPRCNT values of 0, and 100 for GIPRCNT values of -100.

Row | SMILES | growth
1 | O=[N+]([O-])c1cccc(-c2nc(-c3ccc(Cl)cc3Cl)cn2-c2ccccc2)c1 | -6.56% (active)
2 | COc1ccc2c(c1)OC1=C(C(=O)OC1)C2c1cc(OC)c(OC)c(OC)c1 (stereo not given) | 19% (inactive)
3 | NC(=S)N/N=C(\c1ccc(Cl)cc1)C1CC1 | 84.3% (inactive)
4 | CC(=O)N1N=C(c2cccc(Nc3ccncc3)c2)CC1c1ccc2c(c1)OCO2 (stereo not given) | 81.2% (inactive)
5 | Cc1nc2sc(C(=O)Nc3ccccc3)c(N)c2cc1C(=O)c1ccc(C(F)(F)F)cc1 | 103% (inactive)
6 | CCC1(CC)NC(=O)c2c(c3ccc(Cl)c(Cl)c3n2C)C1C#N (stereo not given) | 100% (inactive)
7 | CCCCOc1ccc(/C=N/Nc2cc(C)nc3ccc(Cl)cc23)cc1 | -80.3% (active)
8 | COc1ccc(Cn2nc(-c3cc(OC)c(OC)c(OC)c3)c3c2CCc2cnoc2-3)cc1OC | 53.1% (inactive)
9 | CCCCCCCCCCCCCCCC(=O)OC[C@@]1(O)C[C@@]23CC[C@@H]4C(C)(C)[C@H](O)CC[C@@]4(C)[C@@H]2CC[C@H]1C3 | 107% (inactive)
10 | CCN(CC)CCOC(COc1cc(C)cc(C)c1)COc1cc(C)cc(C)c1 | 34.5% (inactive)
11 | O=C1/C(=C/c2ccc(O)cc2)COc2ccc(-c3ccccc3)cc21 | 48.1% (inactive)
12 | CC[N+](CC)(CCCC(C)[N+]1(Cc2ccccc2)C(C)=CC=C1C)Cc1ccccc1 (stereo not given) | 98.5% (inactive)
13 | O=C(NNc1nc(Cl)nc(N2CCN(C(c3ccccc3)c3ccccc3)CC2)n1)c1ccccc1 | -60.1% (active)
14 | CCCCCN1C=C/C(=C\C(=O)N(C)c2ccc(Br)cc2)c2ccccc21 | 102% (inactive)
15 | Nc1cc(N)c2cccnc2c1O | 83.7% (inactive)
16 | O=C(c1ccccc1)N1N=C(c2ccc(-n3ccc(C(F)(F)F)n3)cc2)CC1c1ccc[nH]1 (stereo not given) | 70.6% (inactive)
17 | O=C1OC(=O)C2C1CC=CC2c1ccccc1 (stereo not given) | 105% (inactive)
18 | C=C1C(=O)O[C@H]2[C@H]1CC/C(CNC(=O)/C=C/c1ccccc1F)=C\CC[C@@]1(C)O[C@@H]21 | -63.4% (active)
19 | CCn1cc(C2NC(=O)c3ccccc3N2)c2cccc(C)c21 (stereo not given) | 18.6% (inactive)
20 | COc1ccccc1/C=C1\COc2ccc(-c3ccccc3)cc2C1=O | 22.7% (inactive)

Row | SMILES | growth
21 | CN(C)C(=O)c1cc2cnc(Nc3ccc(-c4csc5c(=O)cc(N6CCOCC6)oc45)cc3)nc2n1C1CCCC1 | -11.4% (active)
22 | CC(C)Cc1ccc(C(C)C(=O)NCc2ccc(Cn3c(=O)sn(-c4ccc(Cl)cc4)c3=O)cc2)cc1 (stereo not given) | 83.2% (inactive)
23 | O=C(N/N=C/c1ccc(F)cc1)c1ccccc1Nc1cccc(C(F)(F)F)c1 | 85.6% (inactive)
24 | CC(=O)N1c2ccccc2NC2=C(C(=O)N(C)C2(C)C)C1C (stereo not given) | 93.8% (inactive)
25 | Fc1ccc(C2CC(c3cccc(Nc4ccncc4)c3)=NN2c2ccccc2)cc1 (stereo not given) | 2.73% (active)
26 | O=C1CCCCCCCCC(O)C(O)CCCC(c2cccs2)O1 (stereo not given) | 96.7% (inactive)
27 | CCN1C(=O)/C(=c2\sc3n(c2=O)NC2C(N=3)N(CC)C(=O)N2CC)c2ccccc21 (stereo not given) | 33.7% (inactive)
28 | O=C(CSc1nc2sc3c(c2c(=O)n1Cc1ccccc1)CCCC3)N1CCN(c2ccccc2)CC1 | 94.8% (inactive)
29 | O=C(NCCN1CCOCC1)OCc1nc2nc(Cl)nc(N3CCOCC3)c2[nH]1 | 16.4% (inactive)
30 | O=S(=O)(NCCCNc1nccc(-c2c(-c3cccc(O)c3)nc3occn23)n1)c1ccc(Br)cc1 | 102% (inactive)
31 | Cc1ccc(O)c(C(=O)O)c1 | 104% (inactive)
32 | CCC(=O)c1ccc(O)c(OC)c1 | 111% (inactive)
33 | COc1cc(/C=C/C(=O)c2c(C)oc3nc[nH]c(=O)c23)ccc1O | 98.1% (inactive)
34 | CNC(=O)NCC1OC(n2cnc3c(NC(=O)Nc4ccccc4)ncnc32)C(O[Si](C)(C)C(C)(C)C)C1O[Si](C)(C)C(C)(C)C (stereo not given) | 21.3% (inactive)
35 | Cc1nn(-c2ccccc2)c(N2CCOCC2)c1/C=N/N=c1\sc2ccccc2n1C | 39.1% (inactive)
36 | C=C(C)[C@@H]1CC[C@]2(C(=O)NCC(=O)OC)CC[C@]3(C)[C@H](CC[C@@H]4[C@@]5(C)Cc6c([nH]c7ccccc67)C(C)(C)[C@@H]5CC[C@]43C)[C@@H]12 | 81.9% (inactive)
37 | Cc1c2c(cc[n+]1Cc1ccccc1)c1ccc(OCC3CCCCC3)cc1n2CC1CCCCC1 | -81.7% (active)
38 | NC(=O)c1ncn(C2OC(CO)C(O)C2O)n1 (stereo not given) | 89.3% (inactive)
39 | COc1ccc(-c2nc(SC)nc(N3CCOCC3)c2C#N)cc1 | 93.9% (inactive)
40 | CC(C)[N+](C)(CCOC(COc1ccccc1)COc1ccccc1)C(C)C | 100% (inactive)

Reference: PubChem BioAssay (NCI)
